Compound activity deposited in PubChem by National Center for Advancing Translational Sciences (NCATS).
ELG1 repair inh: ELG1-dependent DNA repair inhibition | HEK293T ELG1-luciferase reporter, luminescence, 16 h; DNA damage induced by 5-fluorouridine | Potency, µM (top dose mostly 46.1 µM), for the others: top-dose activity change, negative = inhibition, actives largely listed as inhibitors | 330,000 tested, 2.3% active | AID 504467; also: potency is read from the fitted curve at half-maximal effect; nearly all actives have a fitted effect of over 55% in size
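Luminescence from the luciferase reporter, measured 30 min after ONE-Glo reagent at room temperature, was the read-out. Beforehand, 2,000 cells per well were exposed for 16 hr at 37 °C to 5-fluorouridine together with compound or vehicle.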
RORgamma inh: blocks mouse ROR gamma transcriptional activity. AID 2551. Potency, µM (highest dose often 53.6 µM), for the others: at the highest dose activity change, negative = inhibition, most hits filed as inhibitors. Drosophila S2 Gal4-RORgamma UAS-luciferase reporter, 20 h. P51450. 310,000 tested, 5.4% active; also: potency is read from the fitted curve at half-maximal effect; nearly all actives have a fitted effect of over 60% in size
Target sequence (P51450 whole entry, looked up, the tested form may be a part): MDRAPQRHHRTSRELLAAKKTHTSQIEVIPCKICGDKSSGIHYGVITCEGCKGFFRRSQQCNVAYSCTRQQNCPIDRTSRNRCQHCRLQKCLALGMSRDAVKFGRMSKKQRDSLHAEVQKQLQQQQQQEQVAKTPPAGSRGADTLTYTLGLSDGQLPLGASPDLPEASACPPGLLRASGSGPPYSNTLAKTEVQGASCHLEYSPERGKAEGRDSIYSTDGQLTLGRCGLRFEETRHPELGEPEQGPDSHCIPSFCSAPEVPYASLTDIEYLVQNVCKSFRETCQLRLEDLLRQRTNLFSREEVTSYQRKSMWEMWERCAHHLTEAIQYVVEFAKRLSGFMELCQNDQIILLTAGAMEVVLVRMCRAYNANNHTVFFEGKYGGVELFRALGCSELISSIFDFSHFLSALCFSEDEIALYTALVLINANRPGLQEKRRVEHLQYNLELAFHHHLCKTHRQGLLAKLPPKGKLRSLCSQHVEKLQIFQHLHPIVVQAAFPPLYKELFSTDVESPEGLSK
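Stably transfected Drosophila Schneider cells are the test system, with ROR gamma fused to Gal4 and luciferase under UAS control; luminescence is read after 20 hr of 700 uM copper sulfate induction at ambient temperature.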
FBPA coupling cs: coupling enzyme interference in Giardia aldolase counter-screen. activity change, negative = inhibition, % at 58.2 µM, hits read low. AID 2472. 290,000 tested, 0.67% active. coupling enzyme system counterscreen, AmpLite Red fluorescence; in the data active = activity change below about -30%
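First, compound is pin-transferred into glyceraldehyde-3-phosphate coupling-enzyme reagent at 57.5 uM final and held 10 min at RT. Next, substrate, coupling system and AmpLite Red are added. After 20 min RT, fluorescence (525/598 nm) is read.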
TSHR antag: antagonists of human thyroid stimulating hormone receptor; TSHR-expressing cells, TSH-stimulated cAMP HTRF, 2 h; stronger effect = lower value; activity change, negative = inhibition, % at 11.5 µM; 330,000 tested, 0.2% active;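 active = activity change below a set negative limit, meaning inhibition stronger than a set level, cut at about -70% in these data; inconclusive = activity change between two set negative limits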
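Read-out is FRET at 665 nm (cryptate excitation 337 nm) from a cryptate-tagged anti-cAMP antibody, competed by cell cAMP against cAMP-d2. Compounds are tested on freshly harvested TSHR cells challenged with 4nM TSH (EC80) for 2 hours at 37 deg C.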
VP16 counter: inhibits Gal4-VP16 luciferase reporter, ROR gamma counter-screen; 310,000 tested, 3.5% active; Potency, µM (top dose mostly 53.6 µM), for inactives: top-dose activity, negative = inhibition, usual class: inhibitors; AID 2546; Drosophila S2 Gal4-VP16 UAS-luciferase, luminescence, 20 h;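 also: Gal4-VP16 expression switched on by copper sulfate through the metallothionein promoter; potency is read from the fitted curve at half-maximal effect; nearly all actives have a fitted effect of over 50% in size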
Numbers without * were called inactive; ? = inconclusive; · = no result given; [ ] = dose if it differs, or a comment. Compounds with a hit are over-represented: about 8% of the library has one in this group of screens. Unless noted, calls follow the shape of the dose curve; as a rule, active = well fitted curve in the direction sought with a large enough effect; inconclusive = small, poorly fitted or top-dose-only effect, or another doubt; inactive = no such curve, though single readings can be large; an effect the other way counts as inactive or inconclusive. % is scaled to controls: 0 for no effect and ±100 for the full control effect.

SMILES | ELG1 repair inh | RORgamma inh | FBPA coupling cs | TSHR antag | VP16 counter
NC(=O)c1cc2ccccc2o/c1=N/NC(=O)c1cccc(Cl)c1 | 8.7% | 10.7% | 1.0 | -78.5* | -0.1%
Cc1nn(-c2ccccc2)c(Cl)c1/C=N/NC(=O)c1ccccc1F | ? | -9.2% | 0.4 | -10.5 | 7.9%
COc1cc(C(=O)NCCCNc2nc3c(C)cc(C)cc3cc2C#N)cc(OC)c1OC | ? | -3.1% | -1.3 | -1.2 | -18.9%
O=C(Nc1ccc(F)cc1)c1cccc(N2C(=O)C3C4C=CC(C5CC45)C3C2=O)c1 (stereo not given) | 16.4µM* | ? | 0.7 | -33.6 | -5.9%
O=C(Nc1cccc(-c2cnc3ccccc3n2)c1)c1ccccc1 | 10.7% | ? | 3.7 | -0.8 | ?
Cc1cc(C)cc(C(=O)/C=C2\NC(=O)CS2)c1 | 0.1% | 3.98µM* | 0.5 | · | 5.62µM*
Cc1ccc(C)c(OCCn2cc(/C=C(/C#N)C(=O)NCC3CCCO3)c3ccccc32)c1 (stereo not given) | 14.6µM* | -3.0%[10 µM] | -5.3 | -8.6 | -10.3%
C/C(=N\Nc1nc2c(s1)CCCC2)c1ccccc1 | ? | 12.6µM* | -6.1 | 4.8 | ?
CC(C)(C)OC(=O)[C@H](Cc1ccccc1)NC(=O)c1nc[nH]c1C(=O)N[C@@H](CCCCN)C(=O)OC(C)(C)C | 21.3% | · | · | -13.6 | ·
COc1cccc(C(=O)N2N=C(c3ccccc3)CC2(O)C(F)(F)F)c1 (stereo not given) | -5.5% | 17.8µM* | -1.0 | -0.3 | 20µM*
COc1cc(C(=O)NNC(=S)NC(=O)c2ccc(F)cc2)cc(OC)c1OC | ? | ? | 5.0 | 9.8 | ?
COc1ccc(-c2cc(C(=O)N3CCC3)c3ccccc3n2)cc1OC | ? | · | · | -3.7 | ·
COc1ccc(-n2nc3c(N4CCC(C(=O)NCc5cccc(C)c5)CC4)nnc(C)c3c2C)cc1 | 18.3µM* | ? | · | 8.9 | 20µM*
COc1ccc(-c2nc(CS(=O)(=O)CC(=O)NC3CCC(C)CC3)c(C)o2)cc1 (stereo not given) | 0.3% | -23.3% | 3.5 | -34.0 | ?
Cn1cccc1C(=O)N1CCC2(CC1)CCN(c1ncccn1)CC2 | · | 16.9% | 2.3 | · | 4.1%
CCCC(=O)N1CCN(c2ccc(NC(=O)c3cccs3)cc2Cl)CC1 | 7.3µM* | 28.4% | -5.4 | -6.3 | -2.8%
CN(C)C(CNC(=O)c1ccco1)c1cccs1 (stereo not given) | 28.4% | · | · | 9.8 | ·
CO[C@H]1COC(=O)[C@@H](Cc2ccccc2)NC(=O)[C@@H](C)COC(=O)CCC[C@@H]1C | · | 16.3%[10 µM] | 4.4 | · | -18.4%[10 µM]
Cc1ccc(C(=O)c2ccccc2C(=O)OCC(=O)N2C(C)CCCC2C)cc1 (stereo not given) | 7.1% | · | · | -4.3 | ·
CCOC(=O)CSc1ccc(-c2nc3cc(C)c(C)cc3[nH]2)cn1 | ? | 17.8µM* | -12.3 | -8.1 | ?
COc1ccccc1NC(=O)CC1S/C(=N/N=C(\C)C2CCCCC2)NC1=O (stereo not given) | ? | -13.1% | · | 0.4 | -0.3%
O=C(c1cccc(F)c1)N1CCC2(CC1)CN(Cc1ccccc1)C2 | · | -24.7% | 1.0 | · | 2.9%
COc1ccc2cc3cc(C(=O)NCc4ccc5c(c4)OCO5)oc3nc2c1 | -14.2% | 8.9% | 1.3 | -2.7 | -7.7%
CC(/C=N/n1c(-c2ccco2)n[nH]c1=S)=C\c1ccccc1 | -0.1% | ? | 3.0 | -13.3 | -69.8%
COCCN(C(=O)c1ccc(N2CCCC2=O)cc1)c1c(N)n(Cc2ccccc2)c(=O)[nH]c1=O | 18.4% | · | · | -13.9 | ·
SMILES | ELG1 repair inh | RORgamma inh | FBPA coupling cs | TSHR antag | VP16 counter
Cc1cc(C)nc(NN2C(=O)/C(=C/c3ccccc3)SC2=S)n1 | 16.3% | 12.6µM* | 0.3 | 21.4 | -11.6%
O=c1c2c([N+](=O)[O-])cc([N+](=O)[O-])cc2sn1Cc1ccccc1 | 13.5% | 7.08µM* | 0.9 | -19.6 | 4.47µM*
Cc1ccc([C@@H]2CC=C(C(=O)O)[C@H](c3ccc(C(C)(C)C)cc3)N2S(=O)(=O)c2ccc(C)cc2)cc1 | ? | · | · | -20.0 | ·
O=C(CN1CCN(S(=O)(=O)c2ccc(Br)cc2)CC1)N/N=C/c1ccc(Br)s1 | ? | 6.31µM* | 2.5 | 7.5 | 8.91µM*
O=C(CC(Nc1cccc(Cl)c1Cl)C(=O)OCC(=O)c1cccs1)c1ccccc1 (stereo not given) | -0.2% | 19.7% | 0.2 | -8.4 | -10.1%
O=C1CCN2C=Nc3cccc4ccc1c2c34 | ? | -4.6% | -30.5* | -6.6 | -5.7%
CC(=O)Nc1ncc(Cc2ccc(Cl)cc2Cl)s1 | 11.0% | ? | 9.0 | 15.2 | -2.7%
COc1ccc(S(=O)(=O)Cc2ccc(C(=O)N3CCN(c4cccc(C)c4)C(C)C3)o2)cc1 (stereo not given) | 13µM* | 0.6% | 0.6 | -10.3 | 11.0%
Cc1ccc(-c2nnc(N3CCCCC3)c3ccccc23)cc1S(=O)(=O)N(C)C | -10.6% | 5.8% | -9.4 | 16.3 | 17.8µM*
CC(=O)c1ccc(NC(=O)Nc2ccc3c(c2)N(C)C(=O)CS3)cc1 | 18.4µM* | -3.2% | 0.6 | -14.2 | 11.0%
Cc1ccc(CN2CC(=O)N3[C@H]4c5cc(C)ccc5OC[C@@H]4[C@H](c4ccccc4)[C@]3(C)C2=O)cc1 | -24.7% | · | · | 26.3 | ·
CC1CCN(c2ccccc2NC(=S)NC(=O)c2ccc(-c3cccc([N+](=O)[O-])c3)o2)CC1 | 8.9% | 1µM* | 1.3 | 2.8 | -3.0%
Cc1ccc(-c2cc(-c3ccc4c(c3)OCO4)c(C#N)c(N)n2)o1 | 20.6µM* | ? | 0.6 | -7.6 | ?
CCCCOc1ccc(CN=C(N)N)cc1Cl | ? | 7.5% | 1.2 | -1.5 | -0.2%
CC1=C(C(=O)Nc2cccc(C(=O)NC3CCCCC3C)c2)SCCO1 (stereo not given) | ? | 16.2% | · | -8.5 | -8.9%
Nc1c(S(=O)(=O)c2ccccc2)cnc2c(-c3ccc(F)cc3)cnn12 | ? | 4.47µM* | -2.0 | -2.6 | 10µM*
CCCCCn1c(CNC(=O)c2cccs2)nc2ccccc21 | ? | 5.3% | -1.7 | -0.2 | 2.1%
CCn1c(SCc2ccc(Cl)cc2Cl)nc2nc3c(cc2c1=O)CCCC3 | -4.5% | 7.08µM* | 2.2 | 2.6 | 6.0%
C/C=C(\C)CN1CCCC(N(C)CCc2ccc(OC)c(OC)c2)C1 (stereo not given) | -2.1% | -2.1% | 2.3 | 11.3 | -0.5%
COc1ccc(NC(=O)C2CCN(S(=O)(=O)c3ccc(N4CCCC4=O)cc3)CC2)c(OC)c1 | 6.6% | ? | 2.2 | 2.9 | ?
CC(C)(C)c1cc(NS(=O)(=O)c2cccs2)no1 | -1.4% | · | 2.2 | 12.5 | ·
CC(=O)NNC(=S)NC(=O)c1cccc([N+](=O)[O-])c1 | 18.8% | -4.9%[10 µM] | 1.2 | -1.1 | -69.5%
O=C(COC(=O)c1ccccn1)Nc1nc(-c2cccc([N+](=O)[O-])c2)cs1 | 17.8% | 12.6µM* | 2.3 | -5.1 | 35.5µM*
CCOC(=O)/C(=N/Nc1ccc(OC)cc1)Sc1nnc(CCc2ccccc2)n1-c1ccccc1 | ? | 7.08µM* | 0.8 | 13.5 | ?
OCC1O[C@H]([S-])[C@H](O)[C@@H](O)[C@@H]1O.[Au+] (stereo not given in full) | · | · | · | -17.8 | ·
